Laboratory results published in paper PMC7862700, “An all-to-all approach to the identification of sequence-specific readers for epigenetic DNA modifications on cytosine”.

Assays:
Assay in all cases: DAPPL (digital affinity profiling via proximity ligation, sequencing); 10 mM Tris-HCl pH 7.5, 50 mM NaCl, 1 mM DTT, 4% glycerol, room temperature, 30 min; GST-TFs on glutathione beads, 16-mer random dsDNA library, 0.1% formaldehyde crosslink after washing; high values mean tight binding
FLI1 = biological target: T1, FLI1 (Homo sapiens, UniProt Q01543 1-452); details: protein: recombinant; tags: N-terminal GST; dsDNA, one strand shown
T1 sequence: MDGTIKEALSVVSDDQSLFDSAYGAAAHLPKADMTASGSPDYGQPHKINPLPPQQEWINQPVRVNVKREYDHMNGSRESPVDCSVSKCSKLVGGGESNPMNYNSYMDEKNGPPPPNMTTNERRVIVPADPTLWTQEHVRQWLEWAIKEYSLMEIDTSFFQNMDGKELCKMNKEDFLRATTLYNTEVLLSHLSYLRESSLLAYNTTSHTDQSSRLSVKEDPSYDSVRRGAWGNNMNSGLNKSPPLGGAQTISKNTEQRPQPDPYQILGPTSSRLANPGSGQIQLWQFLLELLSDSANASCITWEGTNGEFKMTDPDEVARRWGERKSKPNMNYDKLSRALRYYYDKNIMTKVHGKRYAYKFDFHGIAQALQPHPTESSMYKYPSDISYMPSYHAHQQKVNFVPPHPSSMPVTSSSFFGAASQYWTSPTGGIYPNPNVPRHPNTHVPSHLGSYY
Procedure, shortened: (§1)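 Binding signal is defined as a hexamer's read frequency for one factor over its frequency for the tag-only sample. To obtain reads, GST-fused human transcription factors were expressed in yeast, captured on glutathione beads, barcoded with DNA and pooled with that sample. Pools met 200 nmole of a 16-mer random double-stranded DNA library in Tris/NaCl/DTT/glycerol buffer for 30 min at room temperature before washing, 0.1% formaldehyde crosslinking, proximity ligation (BsaI/T4 ligase, 1 h, 37 °C), PCR and Illumina NextSeq500 sequencing.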

ELK1 = biological target: T2, ELK1 (Homo sapiens, UniProt P19419 1-428); details: protein: recombinant; tags: N-terminal GST; dsDNA, one strand shown
T2 sequence: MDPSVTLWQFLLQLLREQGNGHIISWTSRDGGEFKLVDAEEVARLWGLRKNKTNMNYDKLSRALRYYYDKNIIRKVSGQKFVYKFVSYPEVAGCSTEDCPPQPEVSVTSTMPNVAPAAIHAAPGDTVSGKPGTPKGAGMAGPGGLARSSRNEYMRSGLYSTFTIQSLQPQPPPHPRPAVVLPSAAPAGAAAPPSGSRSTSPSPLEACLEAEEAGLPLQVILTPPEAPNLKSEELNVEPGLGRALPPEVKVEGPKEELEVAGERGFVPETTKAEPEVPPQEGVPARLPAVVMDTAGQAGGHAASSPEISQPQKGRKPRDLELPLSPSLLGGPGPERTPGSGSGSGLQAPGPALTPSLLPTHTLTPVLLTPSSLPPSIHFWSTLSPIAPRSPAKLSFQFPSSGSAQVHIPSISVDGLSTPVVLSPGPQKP
Procedure, shortened: as §1

GABPA = biological target: T3, GABPA (Homo sapiens, UniProt Q06546 1-454); details: protein: recombinant; tags: N-terminal GST; dsDNA, one strand shown
T3 sequence: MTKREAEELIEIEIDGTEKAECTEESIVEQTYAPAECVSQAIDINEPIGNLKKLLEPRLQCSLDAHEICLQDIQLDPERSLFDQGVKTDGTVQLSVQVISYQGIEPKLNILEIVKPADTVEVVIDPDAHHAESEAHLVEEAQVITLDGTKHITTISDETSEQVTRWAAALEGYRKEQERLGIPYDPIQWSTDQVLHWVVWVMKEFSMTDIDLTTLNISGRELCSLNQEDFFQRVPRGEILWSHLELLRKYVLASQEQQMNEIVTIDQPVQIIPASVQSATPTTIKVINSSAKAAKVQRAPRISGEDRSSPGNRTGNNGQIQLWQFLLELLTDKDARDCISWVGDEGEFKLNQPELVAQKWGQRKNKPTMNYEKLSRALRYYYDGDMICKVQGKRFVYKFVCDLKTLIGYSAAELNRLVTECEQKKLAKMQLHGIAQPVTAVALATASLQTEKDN
Procedure, shortened: as §1

ERG = biological target: T4, ERG (Homo sapiens, UniProt P11308 1-479); details: protein: recombinant; tags: N-terminal GST; dsDNA, one strand shown
T4 sequence: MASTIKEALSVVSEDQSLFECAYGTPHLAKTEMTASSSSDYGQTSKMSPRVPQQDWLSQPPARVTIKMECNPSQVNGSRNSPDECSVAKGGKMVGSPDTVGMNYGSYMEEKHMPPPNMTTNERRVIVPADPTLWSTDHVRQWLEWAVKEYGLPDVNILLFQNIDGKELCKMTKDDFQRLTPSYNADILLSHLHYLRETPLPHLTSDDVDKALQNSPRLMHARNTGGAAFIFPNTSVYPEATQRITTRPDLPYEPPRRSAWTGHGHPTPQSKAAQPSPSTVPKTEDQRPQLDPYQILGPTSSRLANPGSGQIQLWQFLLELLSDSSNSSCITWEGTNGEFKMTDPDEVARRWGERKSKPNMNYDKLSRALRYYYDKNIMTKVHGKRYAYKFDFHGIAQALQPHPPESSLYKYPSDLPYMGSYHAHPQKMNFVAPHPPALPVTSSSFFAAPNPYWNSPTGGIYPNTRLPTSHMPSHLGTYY
Procedure, shortened: as §1

ELF1 = ELF1 (Homo sapiens, UniProt P32519 1-619); details: protein: recombinant; tags: N-terminal GST; dsDNA, one strand shown
Procedure, shortened: as §1

EHF = biological target: T5, EHF (Homo sapiens, UniProt Q9NZC4 1-300); details: protein: recombinant; tags: N-terminal GST; dsDNA, one strand shown
T5 sequence: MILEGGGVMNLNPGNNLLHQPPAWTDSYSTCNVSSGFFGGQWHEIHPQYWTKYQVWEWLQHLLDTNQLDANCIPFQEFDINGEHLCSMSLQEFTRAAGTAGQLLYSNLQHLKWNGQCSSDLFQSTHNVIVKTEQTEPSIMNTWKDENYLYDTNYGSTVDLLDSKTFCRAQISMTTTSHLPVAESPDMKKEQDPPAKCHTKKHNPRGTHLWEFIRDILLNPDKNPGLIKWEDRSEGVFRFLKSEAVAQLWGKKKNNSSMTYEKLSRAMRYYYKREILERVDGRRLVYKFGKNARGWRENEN
Procedure, shortened: as §1

SPI1 = SPI1 (Homo sapiens, UniProt P17947 1-270); details: protein: recombinant; tags: N-terminal GST; dsDNA, one strand shown
Procedure, shortened: as §1

SPIB = SPIB (Homo sapiens, UniProt Q01892 1-262); details: protein: recombinant; tags: N-terminal GST; dsDNA, one strand shown
Procedure, shortened: as §1

ELK3 = biological target: T6, ELK3 (Homo sapiens, UniProt P41970 1-407); details: protein: recombinant; tags: N-terminal GST; dsDNA, one strand shown
T6 sequence: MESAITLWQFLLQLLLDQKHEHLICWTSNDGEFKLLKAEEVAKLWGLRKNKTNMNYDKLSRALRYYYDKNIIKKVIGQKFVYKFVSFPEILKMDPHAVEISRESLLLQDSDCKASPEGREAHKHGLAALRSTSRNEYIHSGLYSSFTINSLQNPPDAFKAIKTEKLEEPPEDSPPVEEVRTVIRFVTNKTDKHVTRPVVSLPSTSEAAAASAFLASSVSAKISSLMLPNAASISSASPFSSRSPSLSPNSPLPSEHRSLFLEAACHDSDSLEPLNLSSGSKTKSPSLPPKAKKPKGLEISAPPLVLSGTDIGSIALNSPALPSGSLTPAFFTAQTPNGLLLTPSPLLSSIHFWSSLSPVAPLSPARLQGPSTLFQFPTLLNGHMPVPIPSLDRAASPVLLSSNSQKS
Procedure, shortened: as §1

FEV = biological target: T7, FEV (Homo sapiens, UniProt Q99581 1-238); details: protein: recombinant; tags: N-terminal GST; dsDNA, one strand shown
T7 sequence: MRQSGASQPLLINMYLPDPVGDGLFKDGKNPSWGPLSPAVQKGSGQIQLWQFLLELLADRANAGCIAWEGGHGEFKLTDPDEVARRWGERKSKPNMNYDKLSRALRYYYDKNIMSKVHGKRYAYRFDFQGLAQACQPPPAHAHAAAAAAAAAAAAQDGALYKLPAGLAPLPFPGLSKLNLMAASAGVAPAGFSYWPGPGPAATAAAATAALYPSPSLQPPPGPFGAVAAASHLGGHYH
Procedure, shortened: as §1

ETV5 = ETV5 (Homo sapiens, UniProt P41161 1-510); details: protein: recombinant; tags: N-terminal GST; dsDNA, one strand shown
Procedure, shortened: as §1

HSF1 = HSF1 (Homo sapiens, UniProt Q00613 1-529); details: protein: recombinant; tags: N-terminal GST; chain copies: 3; dsDNA, one strand shown
Procedure, shortened: as §1

SPIC = biological target: T8, SPIC (Homo sapiens, UniProt Q8N5J4 1-248); details: protein: recombinant; tags: N-terminal GST; dsDNA, one strand shown
T8 sequence: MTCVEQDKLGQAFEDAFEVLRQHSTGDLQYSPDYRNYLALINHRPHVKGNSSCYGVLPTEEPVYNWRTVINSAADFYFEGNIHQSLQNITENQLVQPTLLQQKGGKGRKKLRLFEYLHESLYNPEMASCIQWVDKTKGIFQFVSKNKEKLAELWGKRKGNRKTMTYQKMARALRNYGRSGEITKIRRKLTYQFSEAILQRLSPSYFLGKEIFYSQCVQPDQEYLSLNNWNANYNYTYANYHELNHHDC
Procedure, shortened: as §1

ELF4 = ELF4 (Homo sapiens, UniProt Q99607 1-663); details: protein: recombinant; tags: N-terminal GST; dsDNA, one strand shown
Procedure, shortened: as §1

ELK4 = biological target: T9, ELK4 (Homo sapiens, UniProt P28324-2 1-405); details: protein: recombinant; tags: N-terminal GST; dsDNA, one strand shown
T9 sequence: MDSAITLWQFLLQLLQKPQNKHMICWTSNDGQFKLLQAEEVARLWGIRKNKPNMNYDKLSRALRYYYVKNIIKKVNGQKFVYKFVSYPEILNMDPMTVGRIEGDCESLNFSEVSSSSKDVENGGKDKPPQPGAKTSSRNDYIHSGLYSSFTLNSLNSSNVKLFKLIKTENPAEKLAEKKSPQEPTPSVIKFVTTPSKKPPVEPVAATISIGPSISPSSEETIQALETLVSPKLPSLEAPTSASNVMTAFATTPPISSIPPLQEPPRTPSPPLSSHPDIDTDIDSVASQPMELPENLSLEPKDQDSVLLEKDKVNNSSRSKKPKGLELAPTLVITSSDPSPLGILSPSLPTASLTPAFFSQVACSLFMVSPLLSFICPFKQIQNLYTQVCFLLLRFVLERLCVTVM
Procedure, shortened: as §1

ETV2 = biological target: T10, ETV2 (Homo sapiens, UniProt O00321 1-342); details: protein: recombinant; tags: N-terminal GST; dsDNA, one strand shown
T10 sequence: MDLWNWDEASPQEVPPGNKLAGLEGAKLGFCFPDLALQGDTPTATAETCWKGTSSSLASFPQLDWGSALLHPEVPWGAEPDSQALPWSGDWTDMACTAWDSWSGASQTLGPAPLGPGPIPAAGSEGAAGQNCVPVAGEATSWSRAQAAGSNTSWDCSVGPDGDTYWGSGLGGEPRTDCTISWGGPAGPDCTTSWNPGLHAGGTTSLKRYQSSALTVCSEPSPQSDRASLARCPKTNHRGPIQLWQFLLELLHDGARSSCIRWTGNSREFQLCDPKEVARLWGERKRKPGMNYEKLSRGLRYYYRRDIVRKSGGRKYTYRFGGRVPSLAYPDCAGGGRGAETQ
Procedure, shortened: as §1

ELF3 = biological target: T11, ELF3 (Homo sapiens, UniProt P78545 1-371); details: protein: recombinant; tags: N-terminal GST; dsDNA, one strand shown
T11 sequence: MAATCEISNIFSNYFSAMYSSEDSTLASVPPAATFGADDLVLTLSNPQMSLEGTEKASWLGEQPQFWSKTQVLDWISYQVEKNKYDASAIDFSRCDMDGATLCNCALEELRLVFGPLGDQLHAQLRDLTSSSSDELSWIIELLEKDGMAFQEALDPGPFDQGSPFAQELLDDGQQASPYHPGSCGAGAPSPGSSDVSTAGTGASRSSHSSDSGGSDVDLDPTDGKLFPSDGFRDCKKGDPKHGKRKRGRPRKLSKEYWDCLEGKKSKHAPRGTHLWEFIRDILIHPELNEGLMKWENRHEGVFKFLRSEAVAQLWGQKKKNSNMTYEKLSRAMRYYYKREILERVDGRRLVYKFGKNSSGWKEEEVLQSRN
Procedure, shortened: as §1

CRX = CRX (Homo sapiens, UniProt O43186 1-299); details: protein: recombinant; tags: N-terminal GST; dsDNA, one strand shown
Procedure, shortened: as §1

ETV1 = ETV1 (Homo sapiens, UniProt P50549 1-477); details: protein: recombinant; tags: N-terminal GST; dsDNA, one strand shown
Procedure, shortened: as §1

Chain of ETV1 (P50549 whole entry): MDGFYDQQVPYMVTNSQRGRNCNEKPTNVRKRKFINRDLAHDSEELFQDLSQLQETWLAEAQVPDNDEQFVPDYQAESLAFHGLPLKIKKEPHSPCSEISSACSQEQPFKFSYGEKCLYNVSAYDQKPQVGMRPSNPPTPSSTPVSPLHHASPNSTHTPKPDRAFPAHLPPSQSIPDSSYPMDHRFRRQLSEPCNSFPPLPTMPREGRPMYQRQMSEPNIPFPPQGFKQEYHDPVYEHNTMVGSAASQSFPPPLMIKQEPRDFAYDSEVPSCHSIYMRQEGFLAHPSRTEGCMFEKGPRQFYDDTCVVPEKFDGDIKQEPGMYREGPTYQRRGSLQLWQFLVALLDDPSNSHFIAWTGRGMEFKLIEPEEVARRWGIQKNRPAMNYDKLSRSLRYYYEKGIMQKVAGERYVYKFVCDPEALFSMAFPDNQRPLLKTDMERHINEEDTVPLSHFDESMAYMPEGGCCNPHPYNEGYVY
Chain of ELF1 (P32519 whole entry): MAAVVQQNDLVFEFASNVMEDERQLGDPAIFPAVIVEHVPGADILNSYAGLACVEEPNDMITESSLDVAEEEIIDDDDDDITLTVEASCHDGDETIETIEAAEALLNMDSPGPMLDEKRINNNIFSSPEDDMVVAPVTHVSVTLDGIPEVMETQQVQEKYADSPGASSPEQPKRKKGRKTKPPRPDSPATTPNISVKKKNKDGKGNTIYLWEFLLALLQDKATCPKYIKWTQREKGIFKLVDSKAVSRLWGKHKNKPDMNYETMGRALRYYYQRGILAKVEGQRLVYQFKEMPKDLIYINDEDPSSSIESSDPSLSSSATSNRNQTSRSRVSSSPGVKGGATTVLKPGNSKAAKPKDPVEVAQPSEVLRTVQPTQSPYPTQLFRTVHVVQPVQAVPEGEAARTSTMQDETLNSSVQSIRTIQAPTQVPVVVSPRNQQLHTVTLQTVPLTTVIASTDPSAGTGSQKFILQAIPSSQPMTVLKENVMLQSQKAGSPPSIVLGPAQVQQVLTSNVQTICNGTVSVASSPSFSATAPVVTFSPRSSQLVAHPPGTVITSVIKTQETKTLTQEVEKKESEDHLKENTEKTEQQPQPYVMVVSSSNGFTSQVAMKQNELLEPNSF
Chain of HSF1 (Q00613 whole entry): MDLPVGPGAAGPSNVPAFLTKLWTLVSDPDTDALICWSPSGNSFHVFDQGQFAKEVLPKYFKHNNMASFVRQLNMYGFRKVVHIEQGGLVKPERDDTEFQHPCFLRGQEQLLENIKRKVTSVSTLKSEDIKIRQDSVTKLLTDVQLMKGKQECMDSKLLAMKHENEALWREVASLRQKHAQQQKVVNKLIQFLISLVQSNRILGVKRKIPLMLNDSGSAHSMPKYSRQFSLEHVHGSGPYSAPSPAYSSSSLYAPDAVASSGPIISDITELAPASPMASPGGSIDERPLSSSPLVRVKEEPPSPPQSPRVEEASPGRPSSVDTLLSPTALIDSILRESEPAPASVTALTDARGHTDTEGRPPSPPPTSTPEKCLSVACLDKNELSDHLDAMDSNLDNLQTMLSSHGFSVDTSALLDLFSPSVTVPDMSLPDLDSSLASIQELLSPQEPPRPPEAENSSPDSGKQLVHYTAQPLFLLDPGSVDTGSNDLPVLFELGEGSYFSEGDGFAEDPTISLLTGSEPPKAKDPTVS
Chain of ETV5 (P41161 whole entry): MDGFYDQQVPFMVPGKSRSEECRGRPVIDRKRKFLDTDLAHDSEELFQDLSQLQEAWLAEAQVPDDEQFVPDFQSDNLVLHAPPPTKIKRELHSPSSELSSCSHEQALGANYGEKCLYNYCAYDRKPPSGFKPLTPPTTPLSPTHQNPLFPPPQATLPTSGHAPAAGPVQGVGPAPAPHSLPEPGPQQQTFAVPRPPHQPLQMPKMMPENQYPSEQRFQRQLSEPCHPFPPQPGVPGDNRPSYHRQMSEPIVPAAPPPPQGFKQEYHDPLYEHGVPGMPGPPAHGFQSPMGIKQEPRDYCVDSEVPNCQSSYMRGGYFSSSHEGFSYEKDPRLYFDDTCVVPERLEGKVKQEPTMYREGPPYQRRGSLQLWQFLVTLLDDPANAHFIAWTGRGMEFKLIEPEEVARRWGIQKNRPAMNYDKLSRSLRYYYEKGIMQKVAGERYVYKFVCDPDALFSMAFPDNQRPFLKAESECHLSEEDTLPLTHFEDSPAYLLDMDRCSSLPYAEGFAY
Chain of ELF4 (Q99607 whole entry): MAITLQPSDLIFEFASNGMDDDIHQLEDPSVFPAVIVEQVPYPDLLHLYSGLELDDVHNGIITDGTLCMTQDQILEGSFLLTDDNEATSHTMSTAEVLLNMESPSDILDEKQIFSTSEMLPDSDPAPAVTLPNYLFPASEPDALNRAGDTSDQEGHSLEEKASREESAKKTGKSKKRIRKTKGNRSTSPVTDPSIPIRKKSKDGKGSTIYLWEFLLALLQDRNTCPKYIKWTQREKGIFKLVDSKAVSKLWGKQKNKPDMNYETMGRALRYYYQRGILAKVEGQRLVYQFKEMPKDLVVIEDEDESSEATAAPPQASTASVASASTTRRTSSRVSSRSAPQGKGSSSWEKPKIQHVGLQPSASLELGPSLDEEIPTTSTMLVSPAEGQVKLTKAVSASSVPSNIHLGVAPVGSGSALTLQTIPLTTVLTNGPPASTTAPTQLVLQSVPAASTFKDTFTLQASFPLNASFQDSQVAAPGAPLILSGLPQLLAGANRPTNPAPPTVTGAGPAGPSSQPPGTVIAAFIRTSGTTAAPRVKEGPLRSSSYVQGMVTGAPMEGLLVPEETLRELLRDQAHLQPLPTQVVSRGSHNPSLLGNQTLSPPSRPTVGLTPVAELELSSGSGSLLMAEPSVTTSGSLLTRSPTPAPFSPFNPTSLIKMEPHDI
Chain of SPIB (Q01892 whole entry): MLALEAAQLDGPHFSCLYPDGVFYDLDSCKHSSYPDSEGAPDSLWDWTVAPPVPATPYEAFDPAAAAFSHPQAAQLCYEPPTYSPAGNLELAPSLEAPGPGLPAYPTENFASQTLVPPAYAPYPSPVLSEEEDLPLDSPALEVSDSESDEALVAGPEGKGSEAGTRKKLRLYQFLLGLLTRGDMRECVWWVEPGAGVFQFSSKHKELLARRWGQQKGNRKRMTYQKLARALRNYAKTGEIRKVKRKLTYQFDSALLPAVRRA
Chain of CRX (O43186 whole entry): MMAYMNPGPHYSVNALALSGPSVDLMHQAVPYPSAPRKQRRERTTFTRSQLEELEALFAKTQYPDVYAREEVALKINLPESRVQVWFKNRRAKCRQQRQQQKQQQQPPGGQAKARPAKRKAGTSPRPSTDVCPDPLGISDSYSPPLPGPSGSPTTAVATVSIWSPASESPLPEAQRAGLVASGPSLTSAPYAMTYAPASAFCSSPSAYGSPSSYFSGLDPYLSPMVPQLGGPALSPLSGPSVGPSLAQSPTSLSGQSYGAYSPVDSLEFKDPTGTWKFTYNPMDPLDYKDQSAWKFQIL

## AATTGC
FLI1
  binding signal: 1.44 fold enrichment (6-mer frequency, TF over GST control)
ELK1
  binding signal: 1.42 fold enrichment (6-mer frequency, TF over GST control)
GABPA
  binding signal: 1.44 fold enrichment (6-mer frequency, TF over GST control)
ERG
  binding signal: 1.3 fold enrichment (6-mer frequency, TF over GST control)
ELF1
  binding signal: 1.34 fold enrichment (6-mer frequency, TF over GST control)
EHF
  binding signal: 1.38 fold enrichment (6-mer frequency, TF over GST control)
SPI1
  binding signal: 1.43 fold enrichment (6-mer frequency, TF over GST control)
SPIB
  binding signal: 1.29 fold enrichment (6-mer frequency, TF over GST control)
ELK3
  binding signal: 1.46 fold enrichment (6-mer frequency, TF over GST control)
FEV
  binding signal: 1.39 fold enrichment (6-mer frequency, TF over GST control)
ETV5
  binding signal: 1.43 fold enrichment (6-mer frequency, TF over GST control)
HSF1
  binding signal: 1.24 fold enrichment (6-mer frequency, TF over GST control)
SPIC
  binding signal: 1.2 fold enrichment (6-mer frequency, TF over GST control)
ELF4
  binding signal: 1.36 fold enrichment (6-mer frequency, TF over GST control)
ELK4
  binding signal: 1.29 fold enrichment (6-mer frequency, TF over GST control)
ETV2
  binding signal: 1.44 fold enrichment (6-mer frequency, TF over GST control)
ELF3
  binding signal: 1.5 fold enrichment (6-mer frequency, TF over GST control)
CRX
  binding signal: 1.17 fold enrichment (6-mer frequency, TF over GST control)
ETV1
  binding signal: 1.35 fold enrichment (6-mer frequency, TF over GST control)
